SW480 rereplic: A quantitative high throughput screen for small molecules that induce DNA re-replication in SW480 colon adenocarcinoma cells; SW480 DNA re-replication, Hoechst DNA content imaging, 48 h; Potency, µM (top dose mostly 46.1 µM), for the others: at the highest dose re-replication activation, hits mostly activators; hit rate 1.8% among 340,000; also: % of control where 0% means no effect; nearly all actives have a fitted effect of over 55% in size
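Quantitative HTS format with DMSO vehicle controls; 48 hr drug incubation at 37 C, then 40 min Hoechst staining and scanning imager measurement at 405 nm excitation.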
KB-V1 cytotox: qHTS assay for MDR1-selective chemotherapeutics: Primary screen using the drug-selected MDR subline cells KB-V1; KB-V1 MDR cells viability, CellTiter-Glo, 72 h; Potency, µM (series often up to 46.1 µM), usual class: cytotoxic; hit rate 3.4% among 400,000; also: % is scaled to controls: 0 for no effect and ±100 for the full control effect; nearly all actives have a fitted effect of over 60% in size
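KB-V1, DMEM (no phenol red) + 10% FBS; cpd pin-transferred, titration series; 72 h, 37 degrees C; CellTiter-Glo, luminescence. Data normalized, curve-fit.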
HT1080-NT tox: qHTS for induction of synthetic lethality in tumor cells producing 2HG: qHTS for the HT-1080-NT fibrosarcoma cell line. HT-1080-NT fibrosarcoma viability, CellTiter-Glo ATP luminescence, 48 h. AID 686970, 2013. Potency, µM (series often up to 46.1 µM), inactives show top-dose activity, negative = less viability, hits mostly cytotoxic. hit rate 1.6% among 360,000;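 also: NT is the 2HG producing partner of a matched IDH1 knockdown line; 0% = DMSO-treated cells and -100% = media-only wells without cells; nearly all actives have a fitted effect of over 55% in size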
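HT-1080-NT; 750 cells/well; 5% FBS RPMI; 48 h compound, 37 degrees C; CellTiter-Glo luminescence; curve fitting and curve-class assignment.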
KB-3-1 tox: qHTS assay for MDR1-selective chemotherapeutics: Primary screen using the parental adenocarcinoma cell KB-3-1. KB-3-1 viability, CellTiter-Glo ATP luminescence, 72 h. Potency, µM (titrated, usually from 46.1 µM), actives largely listed as cytotoxic. hit rate 1.4% among 400,000; also: % is scaled to controls: 0 for no effect and ±100 for the full control effect; nearly all actives have a fitted effect of over 60% in size
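Cells are dispensed, compounds pinned in, plates held at 37 °C for 72 h, then CellTiter-Glo is added and luminescence read after 10 minutes. Cell line: parental KB-3-1 in phenol-red-free DMEM, 10% FBS.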
MCF10A rereplic: A quantitative high throughput screen for small molecules that induce DNA re-replication in MCF 10a normal breast cells. MCF 10A DNA re-replication, Hoechst nuclear intensity, 48 h. Potency, µM (highest dose often 46.1 µM), for inactives: top-dose activity, positive = re-replication, most hits filed as activators. hit rate 2.9% among 350,000; also: % of control where 0% means no effect; nearly all actives have a fitted effect of over 50% in size
HT1080 IDH1KD tx: qHTS for induction of synthetic lethality in tumor cells producing 2HG: qHTS for the HT-1080-IDH1KD cell line. hit rate 2% among 360,000. HT-1080 IDH1 knockdown viability, ATP luminescence, 48 h. Potency, µM (top dose mostly 46.1 µM), for inactives: at the highest dose activity, negative = toxicity, hits mostly cytotoxic. AID 686971, 2013;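 also: 0% = DMSO wells and -100% = cell-free medium wells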
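CellTiter-Glo luminescence after 48 h compound exposure at 37 degrees C of IDH1-knockdown HT-1080 cells in 5% FBS RPMI. %Activity scaled between DMSO wells and cell-free media wells, with curves fitted and assigned curve classes.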
Starred values were filed as active, the others as inactive; i = inactive; ? = inconclusive; . = no result given; ! = a repeat was not active; [ ] = dose if it differs, or a comment. In the library only some 7.9% were active in any assay of this set; here they are far more common. Calls follow the shape of the dose curve; as a rule, active = well fitted curve in the direction sought with a large enough effect; inconclusive = small, poorly fitted or top-dose-only effect, or another doubt; inactive = no such curve, though single readings can be large; an effect the other way counts as inactive or inconclusive. Potency is read from the fitted curve at half-maximal effect.

SMILES | SW480 rereplic | KB-V1 cytotox | HT1080-NT tox | KB-3-1 tox | MCF10A rereplic | HT1080 IDH1KD tx
C/C(N)=C(/C#N)C(=O)COC(=O)c1cc(-c2ccc(Br)cc2)nc2ccccc12 | ? | 21µM*! | ? | ? | ? | ?
CCn1c(SCc2nc3ccccc3c(=O)[nH]2)nc2ccccc2c1=O | -4% | i | ? | i | -4% | ?
CCc1ccc2c(c1)/C(=C/C(=O)c1cccs1)C(=O)N2 | 9.2µM* | ? | ? | ? | ? | ?
O=C(CN1C(=O)NC2(CCCCCCC2)C1=O)N1CCN(C(=O)c2ccco2)CC1 | -3% | i | -2% | i | -5% | -1%
O=C(Nc1ccc(S(=O)(=O)NCC2CCCO2)cc1)c1cnccn1 (stereo not given) | -19% | i | 19% | i | -1% | 0%
S=C(NCCC(c1ccccc1)c1ccccc1)Nc1ccc(Cl)cc1 | 0% | ? | ? | i | 18% | ?
O=C(/C=C\c1ccc(-c2ccccc2)o1)c1ccccc1 | 18% | i | -11% | i | 23µM* | -21%
O=C(CCNS(=O)(=O)c1cccc2nonc12)N1CCN(c2cccc(Cl)c2)CC1 | ? | 10µM* | -11% | i | -3% | -8%
COc1ccccc1N(C)S(=O)(=O)c1ccc(C(=O)N(C)Cc2ccc(Cl)s2)cc1 | 3% | . | -9% | . | 26µM* | -12%
O=[N+]([O-])c1ccc(OCC2CC(c3ccccc3)=NO2)cc1 (stereo not given) | 16µM* | i | 9% | i | ? | 7%
O=c1c(Cl)c(NCc2ccccc2Cl)cnn1C12CC3CC(CC(C3)C1)C2 | ? | 18µM* | 9% | ? | ? | 19%
COc1ccccc1CN(C)C(=O)C(c1ccccc1)c1ccccc1 | ? | 21µM* | ? | ? | ? | 16µM*
COc1ccc(NC(=O)N(CCc2ccccc2)Cc2cc3c(C)cc(C)cc3[nH]c2=O)cc1 | 5% | i | -7% | i | -1% | -13%
Cc1cc2[nH]c(=O)c(=O)[nH]c2cc1S(=O)(=O)N1CCN(c2cccc(C(F)(F)F)c2)CC1 | -11% | i | -1% | i | 16µM* | -20%
CCOC(=O)C1CCN(C(=O)COc2cc(C)c(Br)cc2C)CC1 | 16% | i | -11% | i | 6% | -14%
CCN1CCc2nc(NC(=O)c3ccc(S(=O)(=O)N(C)C)cc3)sc2C1 | -8% | i | -8% | i | 0% | 5%
COc1ccc(NC(=O)C2(C)CCN2Cc2cccc(OC)c2OC)cc1OC (stereo not given) | . | 8.2µM* | 5% | ? | . | -1%
O=C(Cn1c(SCc2cccc(F)c2)nc2ccncc21)Nc1ccc(Cl)cc1F | . | i | . | i | . | .
COC(=O)c1c(NC(=O)CC2Nc3ccccc3NC2=O)sc(C)c1C (stereo not given) | 4% | ? | -4% | i | 10µM* | -1%
O=C(N1CCN(c2ccc(F)cc2)CC1)C1(c2cccs2)CCOCC1 | 11% | 23µM* | 0% | i | -21% | -3%
Cc1cccc(Cl)c1OCCCCn1ccnc1 | 5% | 21µM* | ? | i | 10% | ?
Cc1ccc(CNc2nc(NC(C)C)nc3ccsc23)c(C)c1 | . | i | ? | i | . | ?
CCN(CC)Cc1c(O)c(Cl)cc2c(C)c(C)c(=O)oc12 | -24% | i | 2% | i | ? | 1%
COc1cccc(C(=O)N/N=C/C(Br)=C/c2ccccc2)c1 | ? | 3.7µM* | ? | ? | 8.2µM* | 12µM*
Cc1ccc(C)c(OCC(=O)O/N=C(\N)c2cccnc2)c1 | 1% | i | -2% | i | 20% | 1%
SMILES | SW480 rereplic | KB-V1 cytotox | HT1080-NT tox | KB-3-1 tox | MCF10A rereplic | HT1080 IDH1KD tx
Cc1ccc(S(=O)(=O)N2CCC(C(=O)Nc3ccccc3N3CCCCC3)CC2)cc1 | 17% | i | -7% | i | -1% | 7%
C[C@H]1CN([C@@H](C)CO)S(=O)(=O)c2ccc(Br)cc2O[C@@H]1CN(C)C(=O)c1cccnc1 | . | i | 5% | i | . | 1%
Oc1c(C(Nc2ccccn2)c2ccccc2)ccc2cccnc12 (stereo not given) | . | i | . | i | . | .
COc1ccccc1N1CCN(CCCCN2C(=O)C3CCCN3C2=O)CC1 (stereo not given) | -4% | i | 0% | i | 4% | 24%
NC1=NC(=O)/C(=C/c2cn(CCC(=O)O)nc2-c2ccc(Cl)cc2)S1 | 10% | i | -12% | i | 13% | 0%
O=C(NCC1CCCO1)C(C(=O)c1ccccc1)n1ccccc1=O (stereo not given) | -13% | ? | -1% | i | -191%[0.0737 µM] | 10%
COc1ccccc1NS(=O)(=O)c1ccc(C)c(C(=O)Nc2cc(C)on2)c1 | 7% | . | 3% | . | -9% | -1%
C=CCOc1ccc2cccc(/C=N/NC(=O)c3cc4cc([N+](=O)[O-])ccc4s3)c2c1 | 21µM* | i | 0% | ? | ? | 15%
CCC(=O)N1CCN(c2ccc(Cl)cc2NC(=O)c2ccc3c(c2)OCCO3)CC1 | -3% | 5.2µM* | -1% | i | 7% | -10%
COc1cccc(CN(Cc2ccco2)c2cnc(S(C)(=O)=O)nc2C(=O)Nc2cccc(Cl)c2C)c1 | . | i | . | i | . | .
Cc1cc(O)c(C(C)C)cc1C1(c2cc(C(C)C)c(O)cc2C)OC(=O)c2ccccc21 | ? | ? | 8.2µM* | ? | 9.2µM* | 16µM*
CC(NO)/C(=N\O)c1cccs1 (stereo not given) | ? | i | 0% | i | 3.7µM* | 23%
Cc1csc(NC(=O)CSc2ncnc3c2cnn3-c2ccccc2Cl)n1 | 21% | ? | ? | ? | 22µM* | ?
NC(N)=N/N=C/c1ccc(OCc2ccccc2)cc1 | 0% | i | 18µM* | ? | 1% | ?
COC(=O)c1ccc(C23CC4(C2)[C@H](CN(Cc2ccc(C(F)(F)F)cc2)[C@@H]4c2ccccc2)C3c2ccc(Cl)nc2)cc1 (stereo not given in full) | -2% | i | -7% | i | 13% | -7%
Cc1ccc(NC(=O)CSc2nc3ccc(Nc4nc(N5CCOCC5)nc(N5CCOCC5)n4)cc3s2)cc1 | ? | ? | 0% | ? | 5.8µM* | 2%
